# Measurements reported in ChEMBL document CHEMBL3988442, “University of Dundee, Small-Polar-MMV Screening Library” (2021).
# For some assays here: Entries with a potency or affinity are not part of this list.
# Experiments:
# Set-up in all cases: scale not given: direction of the effect not stated beside the values
# [1] = molecular target: Protein translocase subunit SecA (Escherichia coli (strain K12)) (UniProt P10408); assay: Assay to Identify E. coli SecA ATPase Inhibitors; type: functional; details: 30 µM
# [2] = molecular target: T1, Ubiquitin-activating enzyme e1, putative (Leishmania donovani (strain BPK282A1)) (UniProt E9BSI1); assay: Leishmania donovani Ubiquitin Activating Enzyme (LdE1); type: functional; details: 30 µM
# T1 sequence (whole entry): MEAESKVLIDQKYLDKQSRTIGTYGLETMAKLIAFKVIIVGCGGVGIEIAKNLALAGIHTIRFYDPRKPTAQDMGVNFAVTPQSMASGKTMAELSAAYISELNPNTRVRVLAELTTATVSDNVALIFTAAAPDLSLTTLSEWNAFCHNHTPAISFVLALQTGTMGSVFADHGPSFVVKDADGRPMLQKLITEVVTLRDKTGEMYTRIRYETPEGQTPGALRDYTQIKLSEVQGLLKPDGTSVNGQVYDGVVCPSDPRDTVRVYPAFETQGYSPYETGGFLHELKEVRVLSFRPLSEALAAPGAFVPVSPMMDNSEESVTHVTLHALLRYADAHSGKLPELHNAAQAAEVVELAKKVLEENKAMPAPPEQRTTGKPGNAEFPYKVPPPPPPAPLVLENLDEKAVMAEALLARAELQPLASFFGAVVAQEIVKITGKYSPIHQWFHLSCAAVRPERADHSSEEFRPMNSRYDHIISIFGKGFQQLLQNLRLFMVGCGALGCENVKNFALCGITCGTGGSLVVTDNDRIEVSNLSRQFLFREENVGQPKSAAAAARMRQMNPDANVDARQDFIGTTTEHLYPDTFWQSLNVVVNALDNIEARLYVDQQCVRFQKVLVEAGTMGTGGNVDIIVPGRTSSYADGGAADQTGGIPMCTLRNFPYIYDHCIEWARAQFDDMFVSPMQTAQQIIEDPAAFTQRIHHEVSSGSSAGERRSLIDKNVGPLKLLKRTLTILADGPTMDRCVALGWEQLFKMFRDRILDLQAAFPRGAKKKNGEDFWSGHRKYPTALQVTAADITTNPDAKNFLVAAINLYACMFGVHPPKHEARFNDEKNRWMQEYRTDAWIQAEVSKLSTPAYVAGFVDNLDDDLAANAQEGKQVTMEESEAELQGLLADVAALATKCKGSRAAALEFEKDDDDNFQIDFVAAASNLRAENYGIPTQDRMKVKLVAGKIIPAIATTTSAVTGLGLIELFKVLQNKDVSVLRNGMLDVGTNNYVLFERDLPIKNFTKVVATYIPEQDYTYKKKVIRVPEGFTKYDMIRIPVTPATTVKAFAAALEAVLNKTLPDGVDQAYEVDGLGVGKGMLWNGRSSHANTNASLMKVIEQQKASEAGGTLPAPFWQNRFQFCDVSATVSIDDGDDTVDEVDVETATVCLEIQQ
# [3] = molecular target: AMP-activated protein kinase, AMPK (Homo sapiens) (UniProt P54646+O43741+P54619+Q9UGJ0+Q9Y478+Q13131+Q9UGI9); assay: AMP-dependent Kinase enzyme assay. An in vitro enzyme assay that detects ADP turnover that is directly proportional to AMPK activity. This uses naive AMPK that is activated during the assay with MK-8722; type: functional; details: 30 µM
# [4] = molecular target: Sialic acid-binding Ig-like lectin 9 (Homo sapiens) (UniProt Q9Y336); assay: Hs-Siglec9 ALPHAscreen SOP 20170721; details: 10 µM
# Trypanosoma cruzi = assay: Trypanosoma cruzi phosphomannomutase and mannose-1-phosphate guanylyltransferase assay; type: functional; details: 10 µM
# [5] = molecular target: T2, Arginase-2, mitochondrial (Homo sapiens) (UniProt P78540); assay: in vitro enzyme assay to detect the production of urea directly proportional to the activity of Arginase II; type: functional; details: 33.3 µM; also: in the data most compounds retested in dose-response had high values
# T2 sequence (whole entry): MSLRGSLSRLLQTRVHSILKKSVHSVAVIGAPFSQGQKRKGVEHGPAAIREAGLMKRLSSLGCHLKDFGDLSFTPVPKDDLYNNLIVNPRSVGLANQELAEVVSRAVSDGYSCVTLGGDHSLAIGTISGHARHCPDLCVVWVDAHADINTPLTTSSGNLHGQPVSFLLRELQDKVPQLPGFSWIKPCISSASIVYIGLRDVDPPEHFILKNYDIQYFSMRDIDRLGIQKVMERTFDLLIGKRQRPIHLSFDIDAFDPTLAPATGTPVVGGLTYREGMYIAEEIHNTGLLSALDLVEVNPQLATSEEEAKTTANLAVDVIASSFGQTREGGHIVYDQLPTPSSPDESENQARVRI
# [6] = molecular target: T3, Proteasome subunit beta (Trypanosoma cruzi) (UniProt O96673); assay: Trypanosoma cruzi proteasome chymotrypsin-like activity (TcProtChymo) assay.; also: in the data most compounds retested in dose-response had high values; type: functional; details: 9.37 µM
# T3 sequence (whole entry): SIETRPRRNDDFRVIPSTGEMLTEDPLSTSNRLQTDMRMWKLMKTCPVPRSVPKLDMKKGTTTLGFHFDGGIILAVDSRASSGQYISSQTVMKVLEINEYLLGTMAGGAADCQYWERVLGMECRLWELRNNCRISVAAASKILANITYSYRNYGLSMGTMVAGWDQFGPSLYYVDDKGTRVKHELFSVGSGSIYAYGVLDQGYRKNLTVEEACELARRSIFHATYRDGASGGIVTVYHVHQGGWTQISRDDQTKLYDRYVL
# Homo sapiens = species: Homo sapiens; assay: To identify inhibition of the IFN signalling (Jak-Stat) pathway via expression of an eGFP reporter gene under the control of an IFN-stimulated response element (ISRE) containing MxA promoter.; type: functional; details: 30 µM
# [7] = molecular target: T4, Tyrosyl-tRNA synthetase, putative (Trypanosoma cruzi (strain CL Brener)) (UniProt Q4DSP6); assay: Trypanosoma cruzi tyrosyl tRNA synthetase (TcYRS) _High Tyrosine SOP; type: functional; details: 30 µM; also: in the data most compounds retested in dose-response had high values
# T4 sequence (whole entry): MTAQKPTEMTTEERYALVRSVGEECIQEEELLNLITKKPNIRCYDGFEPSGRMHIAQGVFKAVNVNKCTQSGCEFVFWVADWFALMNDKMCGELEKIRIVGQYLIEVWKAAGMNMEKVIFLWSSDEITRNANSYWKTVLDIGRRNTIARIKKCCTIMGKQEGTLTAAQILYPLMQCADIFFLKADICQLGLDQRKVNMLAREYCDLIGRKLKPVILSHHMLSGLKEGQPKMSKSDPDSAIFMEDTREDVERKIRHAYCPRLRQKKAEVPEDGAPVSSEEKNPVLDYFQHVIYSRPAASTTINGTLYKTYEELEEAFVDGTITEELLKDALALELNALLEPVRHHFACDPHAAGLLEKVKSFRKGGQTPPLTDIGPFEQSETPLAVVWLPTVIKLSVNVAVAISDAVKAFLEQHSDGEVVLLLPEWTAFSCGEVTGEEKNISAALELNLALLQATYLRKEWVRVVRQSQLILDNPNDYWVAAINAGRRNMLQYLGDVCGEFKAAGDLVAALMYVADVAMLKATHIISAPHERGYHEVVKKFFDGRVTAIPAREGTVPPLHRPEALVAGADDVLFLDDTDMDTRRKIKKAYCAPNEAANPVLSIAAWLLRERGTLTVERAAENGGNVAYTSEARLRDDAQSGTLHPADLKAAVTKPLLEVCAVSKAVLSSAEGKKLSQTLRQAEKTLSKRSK
# [8] = molecular target: T4, Tyrosyl-tRNA synthetase, putative (Trypanosoma cruzi (strain CL Brener)); assay: Trypanosoma cruzi tyrosyl tRNA synthetase (TcYRS) SOP; type: functional; details: 30 µM
# [9] = molecular target: Chromo domain-containing protein 1 (Saccharomyces cerevisiae (strain ATCC 204508 / S288c) (Baker's yeast)) (UniProt P32657); assay: ScCHD-1 Enzyme Inhibition Assay; type: functional; details: 30 µM; also: in the data most compounds retested in dose-response had high values
# Chain of Chromo domain-containing protein 1 (Saccharomyces cerevisiae (strain ATCC 204508 / S288c) (Baker's yeast)) (P32657 whole entry, the tested form may be a part): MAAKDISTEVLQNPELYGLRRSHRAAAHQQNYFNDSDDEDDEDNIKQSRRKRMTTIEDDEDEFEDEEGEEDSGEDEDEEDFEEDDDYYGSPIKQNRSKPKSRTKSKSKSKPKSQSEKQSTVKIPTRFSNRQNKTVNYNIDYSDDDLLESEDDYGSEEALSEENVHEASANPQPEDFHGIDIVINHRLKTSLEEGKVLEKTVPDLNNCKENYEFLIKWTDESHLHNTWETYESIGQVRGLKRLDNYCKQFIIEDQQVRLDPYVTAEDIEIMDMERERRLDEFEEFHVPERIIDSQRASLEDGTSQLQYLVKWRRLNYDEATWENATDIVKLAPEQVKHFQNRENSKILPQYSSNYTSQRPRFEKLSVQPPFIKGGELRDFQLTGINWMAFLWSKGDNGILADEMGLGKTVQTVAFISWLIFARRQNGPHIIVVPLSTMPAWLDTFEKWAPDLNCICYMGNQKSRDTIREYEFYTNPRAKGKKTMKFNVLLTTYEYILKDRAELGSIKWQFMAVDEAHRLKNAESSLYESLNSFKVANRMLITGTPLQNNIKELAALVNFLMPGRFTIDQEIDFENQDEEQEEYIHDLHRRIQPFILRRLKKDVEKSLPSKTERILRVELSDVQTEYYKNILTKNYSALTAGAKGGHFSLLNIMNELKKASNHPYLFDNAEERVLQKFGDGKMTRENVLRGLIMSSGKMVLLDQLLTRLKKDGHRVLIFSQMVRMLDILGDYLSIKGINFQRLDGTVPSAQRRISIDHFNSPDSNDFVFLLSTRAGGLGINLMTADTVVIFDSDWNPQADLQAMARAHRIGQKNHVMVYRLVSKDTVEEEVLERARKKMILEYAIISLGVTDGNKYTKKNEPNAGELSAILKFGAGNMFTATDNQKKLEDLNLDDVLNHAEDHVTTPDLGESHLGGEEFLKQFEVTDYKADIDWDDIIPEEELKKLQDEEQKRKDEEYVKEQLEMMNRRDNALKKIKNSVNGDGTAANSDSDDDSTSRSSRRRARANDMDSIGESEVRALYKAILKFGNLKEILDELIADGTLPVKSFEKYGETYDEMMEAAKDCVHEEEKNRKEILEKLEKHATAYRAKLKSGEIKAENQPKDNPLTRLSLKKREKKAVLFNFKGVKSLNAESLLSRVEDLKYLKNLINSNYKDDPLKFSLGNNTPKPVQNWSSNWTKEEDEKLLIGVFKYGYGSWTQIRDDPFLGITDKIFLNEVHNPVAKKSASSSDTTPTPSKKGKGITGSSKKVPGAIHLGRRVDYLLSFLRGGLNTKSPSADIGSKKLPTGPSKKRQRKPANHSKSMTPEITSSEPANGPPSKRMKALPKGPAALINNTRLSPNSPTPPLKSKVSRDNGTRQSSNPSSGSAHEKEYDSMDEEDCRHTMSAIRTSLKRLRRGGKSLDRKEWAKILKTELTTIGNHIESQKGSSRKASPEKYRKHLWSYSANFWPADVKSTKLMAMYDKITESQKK
# Chain of Protein translocase subunit SecA (Escherichia coli (strain K12)) (P10408 whole entry): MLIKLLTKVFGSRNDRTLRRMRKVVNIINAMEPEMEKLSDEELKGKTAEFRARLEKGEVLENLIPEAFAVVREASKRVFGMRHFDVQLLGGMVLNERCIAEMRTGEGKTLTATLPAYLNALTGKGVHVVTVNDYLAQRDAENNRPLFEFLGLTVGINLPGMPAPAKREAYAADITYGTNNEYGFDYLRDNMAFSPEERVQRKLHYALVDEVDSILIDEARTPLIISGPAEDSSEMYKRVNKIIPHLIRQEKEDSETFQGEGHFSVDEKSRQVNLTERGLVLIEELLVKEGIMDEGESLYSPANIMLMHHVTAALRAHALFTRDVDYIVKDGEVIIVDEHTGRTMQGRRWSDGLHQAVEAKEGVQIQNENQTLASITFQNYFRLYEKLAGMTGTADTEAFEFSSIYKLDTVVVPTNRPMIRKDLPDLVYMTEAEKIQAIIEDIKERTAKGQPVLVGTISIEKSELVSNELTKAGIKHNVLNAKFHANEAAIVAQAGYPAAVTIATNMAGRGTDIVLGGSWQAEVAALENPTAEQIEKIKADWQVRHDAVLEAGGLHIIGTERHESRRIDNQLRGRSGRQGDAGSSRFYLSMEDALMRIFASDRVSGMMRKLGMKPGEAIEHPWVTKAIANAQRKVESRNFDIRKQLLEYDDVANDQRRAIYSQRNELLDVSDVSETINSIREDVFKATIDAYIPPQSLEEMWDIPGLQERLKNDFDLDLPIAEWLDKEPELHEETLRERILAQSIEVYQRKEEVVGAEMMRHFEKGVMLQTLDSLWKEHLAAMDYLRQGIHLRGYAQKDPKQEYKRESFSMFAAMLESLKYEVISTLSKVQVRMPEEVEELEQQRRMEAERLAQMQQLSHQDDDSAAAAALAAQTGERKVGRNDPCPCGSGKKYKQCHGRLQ
# Chain of Sialic acid-binding Ig-like lectin 9 (Homo sapiens) (Q9Y336 whole entry): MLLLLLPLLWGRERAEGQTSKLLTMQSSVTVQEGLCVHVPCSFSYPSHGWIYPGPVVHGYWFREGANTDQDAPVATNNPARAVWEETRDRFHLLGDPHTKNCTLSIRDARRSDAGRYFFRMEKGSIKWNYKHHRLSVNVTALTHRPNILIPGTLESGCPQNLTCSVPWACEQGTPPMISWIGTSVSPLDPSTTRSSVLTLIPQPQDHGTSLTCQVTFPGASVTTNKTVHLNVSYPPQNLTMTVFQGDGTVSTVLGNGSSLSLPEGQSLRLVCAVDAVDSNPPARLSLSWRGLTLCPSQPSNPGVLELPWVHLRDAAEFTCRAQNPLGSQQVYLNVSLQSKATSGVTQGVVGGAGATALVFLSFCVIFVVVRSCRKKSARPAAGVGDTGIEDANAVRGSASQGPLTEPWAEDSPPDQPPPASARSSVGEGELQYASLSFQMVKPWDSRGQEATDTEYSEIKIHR
Structure (SMILES),Percent Effect [1],Percent Effect [2],Percent Effect [3],Percent Effect [4],Percent Effect (Trypanosoma cruzi),Percent Effect [5],Percent Effect [6],Percent Effect (Homo sapiens),Percent Effect [7],Percent Effect [8],Percent Effect [9]
COc1cc(C(=O)NS(=O)(=O)c2cccc(C#N)c2)cc(Cl)c1OC,-2.08%,-5.41%,2.84%,4.53%,3.44%,3.51%,1.79%,-7.05%,-6.93%,-1.22%,6.51%
COC(=O)CCc1c(C)nc2cc(O)nn2c1C,-4.39%,20.8%,-48.9%,6.03%,1.31%,-3.92%,9.46%,6.61%,9.71%,21.9%,-9.77%
CC(C)C(=O)N1CCCC(c2cc(C(F)F)n3ncnc3n2)C1 (configuration not stated),-6.98%,4.05%,6.16%,-5.54%,-4.94%,-6.73%,4.21%,18%,-3.23%,1.3%,-0.33%
O=C1CCC2(CCN(Cc3nccs3)CC2)N1Cc1ccccc1,-0.659%,5.33%,5.45%,1.02%,-5.91%,3.03%,10.8%,5.84%,5.32%,11.5%,-0.585%
CNCC(=O)N1CC(c2cc(Nc3ncccn3)nc(C)n2)C1,0.103%,10.7%,6.11%,-7.15%,-4.33%,-1.63%,8.9%,13.8%,10.6%,16.7%,-1.56%
Cn1nccc1C1CCN(CC(O)c2cccc(F)c2)CC1 (configuration not stated),-3.15%,5.06%,0.204%,2.12%,6.89%,-1.14%,4.18%,15.3%,-0.493%,-8.86%,-4.6%
Cn1ccnc1CN1CCN(Cc2cc(C#N)ccc2F)CC1,-2.4%,2.7%,1.09%,-1.18%,-9.38%,6.1%,10.8%,20%,5.94%,6.1%,3.16%
CCC1CN(C(=O)c2ccc(=O)[nH]c2)CCC(=O)N1Cc1ccccc1 (configuration not stated),-1.75%,4.17%,-3.51%,-12.5%,-3.21%,3.09%,14%,14.1%,0%,2.56%,-2.44%
CCOc1ccccc1C1CCCN1 (configuration not stated),-5.25%,7.89%,2.38%,-2.36%,1.27%,-7.1%,15.4%,-5.78%,-1.06%,2.6%,-7.12%
CCn1cnnc1CNC(=O)N(C)Cc1ccc(F)c(F)c1,-2.13%,18.9%,-11.7%,14.1%,1.04%,-5.21%,7.57%,8.28%,7.39%,18.5%,-7.63%
CCn1ncc2c1C(COC)CN(Cc1ccc(OC)cc1)C2 (configuration not stated),-1.81%,5.41%,-4.68%,14.4%,2.44%,0.744%,3.35%,40%,2.15%,6.17%,-11.4%
COCCn1ccc(NC(=O)Nc2ccc(C(N)=O)c(F)c2)n1,-4.16%,-7.89%,10.9%,-0.377%,-3.41%,-4.73%,13.3%,-2.4%,0%,0%,75.5%
COc1ccc(OCC(=O)NC(C)c2ccc(F)cc2)c(C(=O)O)c1 (configuration not stated),-5.45%,5.41%,1.14%,2.91%,2.05%,5.21%,0.944%,-0.568%,4.3%,13.6%,-5.02%
Cc1nc(C)n(C2CCCN(C(=O)CCCn3ccnc3)C2)n1 (configuration not stated),-8.21%,0%,0.109%,0.244%,-3.91%,2.92%,10.4%,5.38%,4.95%,3.66%,-1.65%
Cc1cc(C)n(CC2CCCN2CC(=O)N(C)C)n1 (configuration not stated),-2.72%,-2.7%,-5.85%,20%,-2.92%,-4.01%,9.19%,3.86%,-0.493%,1.24%,-0.0682%
CC(=O)N1CCO[C@@H]2CN(C(=O)c3cc(C)oc3C)CC[C@@H]2C1,-6.41%,10.8%,-31.2%,-10.6%,-1.07%,0.319%,7.75%,19.1%,0%,0%,-3.96%
CCc1nc(CN(Cc2cccs2)CC2CCCO2)no1 (configuration not stated),-0.473%,-11.4%,2.16%,0.0835%,-0.308%,2.37%,4.29%,10.4%,-3.12%,5.06%,3.56%
CCOC(=O)CN1CCC(C(=O)c2cc(F)ccc2F)CC1,-9.27%,-5.26%,-10.9%,11.4%,12.4%,-1.53%,4.01%,2.26%,5.39%,7.32%,-11.5%
CCCn1ccc2ccc(NC(=O)N(C)CCOC)cc21,-1.73%,-10.5%,-6.25%,4.31%,-4.58%,1.18%,9.3%,-9.53%,1.06%,5.2%,-2.86%
CC(C)CN1CCCn2nc(CNC(=O)c3cccnc3O)cc2C1,-5.79%,21.3%,-6.62%,22.5%,6.52%,5.73%,13.2%,13.9%,6.01%,18.5%,-7.12%
CN(CCNC(=O)N1CCN(Cc2ccon2)CC1)C1CCCC1,-7%,2.67%,3.19%,-0.946%,1.85%,4.69%,-2.27%,4.26%,4.92%,8.64%,-1.28%
CC(C)n1ccnc1C1CCN(Cc2ccc(Cl)c(F)c2)CC1,-4.75%,5.2%,1.93%,15.3%,0.885%,-4.14%,12.5%,18.3%,6.45%,8.64%,0.763%
